Among the data in PubChem BioAssay AID2314 (National Center for Advancing Translational Sciences (NCATS), 2010) are max response values, retold here.

In all, about 300,000 compounds went through this assay and about 37,000 (12%) were called active. Shown is part of a subset that was picked to be rich in actives. A number with no mark means an inactive call. No stated cut-off is given here; in the data, active means max response mostly above about 13% (no sharp cut-off); inactive means mostly below about 14%.

The nature of the assay: Cycloheximide Counterscreen for Small Molecule Inhibitors of Shiga Toxin. Further: read at 38.3 µM for the half of the compounds with a filed dose; 0% is about no effect. Conditions: cell reporter, cycloheximide protein synthesis inhibition counterscreen; active compounds read high. For orientation: The purpose of a counterscreen is to sort out artefacts and off-target activity.
Take `CCOC(=O)C1(Cc2cccc(OC)c2)CCCN(S(=O)(=O)c2cccnc2)C1` (stereo not given): the max response is -3.01%.

Take `N#Cc1ccc(Cn2cc(C(=O)c3ccco3)c3ccccc32)cc1`: the max response is 21.7%.

In the case of `CCOc1ccc(/C=C2\SC(=S)N(NC(=O)c3ccncc3)C2=O)cc1OC`, the max response was -1.69%.

Turning to `CN(C(=O)CN1C(=O)S/C(=C\c2ccccc2F)C1=O)C1CCS(=O)(=O)C1` (stereo not given), the max response is 0.582%.

For the compound `CCC(=O)Nc1ccc(C(=O)NNC(=O)c2ccc(Cl)cc2)cc1`, the max response was -0.754%.

Regarding `CCOc1cc(/C=N/NC(=O)CN2CCCCC2)ccc1O`, the max response was -1.36%.

Regarding `O=C(N/N=C/c1c[nH]c2ccccc12)c1ccccc1O`, the max response is 29.2% (active).

With `COC(=O)Cn1cnc2scc(-c3ccc(C)c(C)c3)c2c1=O`, the max response is -2.51%.

Regarding `COc1ccc(C(=O)NC2CCN(C(=S)Nc3ccccc3)CC2)cc1`, the max response is -4.48%.

As to `O=C1CCNCCN1[C@H](CO)Cc1ccccc1`, the max response is -1.44%.

Turning to `Cc1cc(C)nc(N2CCN(c3ncnc4c3oc3ccccc34)CC2)n1`, the max response was 10.4%.

Regarding `Cc1cccc(CSc2nnc(NC(=O)CSc3nnc(C)s3)s2)c1`, the max response was 10.9%.

Regarding `CCOc1cc(C2C(C(=O)c3ccco3)=C(O)C(=O)N2Cc2ccccc2)ccc1O` (stereo not given), the max response is 4.82%.

`CCOC(=O)C1(Cc2ccccc2C)CCCN(C(=O)CN2C(=O)CSC2=O)C1` (stereo not given): the max response was 42.6% (active).

In the case of `COC(=O)CSc1nc(C)c2ccc(OC)cc2n1`, the max response is 42.7% (active).

As to `Cc1ccc(S(=O)(=O)c2nnn3c2nc(N2CCN(c4ccccn4)CC2)c2ccccc23)cc1`, the max response is -2.94%.

For `CC1CC(NC(=O)/C(C#N)=C/c2ccc[nH]2)CC(C)(C)C1` (stereo not given), the max response was 4.89%.

On to `O=C1OC(/C=C/c2ccccc2)=NC/1=C/c1ccco1`, for which the max response is -1.15%.

With `COc1ccc(NC(=O)CCN2CCCC2)c(OC)c1`, the max response was -1.44%.

`CCCC[C@@H]1CN=C(N)N1CCc1cc(C(F)(F)F)cc(C(F)(F)F)c1`: the max response is -4.84%.

Regarding `COc1cc2c(cc1NC(=O)COC(=O)/C=C/c1ccccc1)oc1ccccc12`, the max response is 0.0459%.

For `Cc1cc(-c2ccccc2)nc(N2CCC(C(=O)NC34CC5CC(CC(C5)C3)C4)CC2)n1`, the max response is 27.8% (active).

In the case of `O=C(c1ccco1)N1CCN(C(=O)c2cc(-c3ccccc3F)no2)CC1`, the max response was 24.9% (active).

As to `CCN(C(=O)COC(=O)/C=C/c1nc2ccccc2s1)C1CCS(=O)(=O)C1` (stereo not given), the max response is -3.69%.

Turning to `O=C(c1cccs1)N1CCC(c2nc3ccccc3s2)CC1`, the max response was -1.42%.

As to `NS(=O)(=O)c1ccc(NC(=O)COC(=O)c2c3c(nc4ccccc24)/C(=C\c2ccc4c(c2)OCO4)CCC3)cc1`, the max response is 42.8% (active).

Take `COc1ccccc1OCc1ccc(C(=O)NC(C)c2ccccc2)o1` (stereo not given): the max response was -0.796%.

Turning to `O=C(O)c1ccc(NS(=O)(=O)c2ccc3c(c2)C(=O)c2cc(S(=O)(=O)Nc4ccc(C(=O)O)cc4)ccc2-3)cc1`, the max response was 12.6%.

`Cc1cccc(C2=N/C(=C/c3cccs3)C(=O)O2)c1`: the max response was 29.6% (active).

Consider `COc1ccc2c(c1)N(C)/C(=C1/SC(=S)N(NC(C)=O)C1=O)S2`, for which the max response is 5.97%.

For `CCCC(=O)Nc1c(O)c2ccccc2[nH]c1=O`, the max response is -3.15%.

For the compound `CN(C(=O)CN1C(=O)/C(=C/c2ccc(Cl)cc2)SC1=S)C1CCS(=O)(=O)C1` (stereo not given), the max response was -10.5%.

As for `Cc1nc(SCc2ccc(F)cc2)c([N+](=O)[O-])[nH]1`, the max response is 12.6% (active).

`CC1CCN(Cc2nc(-c3ccc(Cl)cc3)no2)CC1`: the max response is 14.8% (active).

`Cc1cc(OCCOc2cccc3cccnc23)c(C)cc1Cl`: the max response was 2.3%.

Consider `COc1cccc(N(C(=O)c2ccn[nH]2)C2(C(=O)Nc3c(C)cccc3C)CCCCC2)c1`, for which the max response is -5.43%.

As to `COc1cc(SC)ccc1C(=O)Nc1nc(C)cs1`, the max response was -6.32%.

Regarding `COC(=O)[C@@H]1CCCN1C(=O)c1cc(COc2cccc3cccnc23)on1`, the max response was -3.11%.

For `O=C(CSc1nnc(SCc2ccc(Cl)cc2)s1)N/N=C/c1ccccc1Cl`, the max response was 12.5% (active).

Take `Cc1cccc(C(=O)c2cccc(C)c2)c1`: the max response is 0.416%.

For the compound `CC(=O)N1c2ccc(S(=O)(=O)N3CCC(C(=O)NC4CCCC(C)C4C)CC3)cc2CC1C` (stereo not given), the max response is 4.81%.

For the compound `CC(=O)N1c2ccc(S(=O)(=O)N3CCC(C(=O)NCc4ccc(F)cc4)CC3)cc2CC1C` (stereo not given), the max response is -3.6%.

In the case of `O=C(Nc1cccc(Cl)c1)c1cc(S(=O)(=O)N2CCCCC2)c[nH]1`, the max response is 1.01%.

Take `CCS(=O)(=O)c1ccc2oc(SCC(=O)N3c4ccccc4CC3C)nc2c1` (stereo not given): the max response is -5.84%.

Turning to `CN(C)Cc1c(C(=O)N/N=C/c2ccccc2OCc2ccc(F)cc2)nnn1-c1nonc1N`, the max response is -5.05%.

Consider `COc1ccccc1C1C(C#N)=C(N)Oc2c1c(-c1ccccc1)nn2-c1ccccc1` (stereo not given), for which the max response is 10.5%.

On to `O=C(Nc1ccc(O)cc1)c1ccc(NC(=O)c2ccco2)cc1`, for which the max response was 31.9% (active).

Consider `O=C(Nc1nc2ccccc2s1)c1ccc2c(c1)OCO2`, for which the max response is 16.2% (active).

`CCOc1ccc(C(=O)NC(=S)Nc2ccc(NC(=O)C(C)C)cc2)cc1[N+](=O)[O-]`: the max response is -1.26%.

`O=c1/c(=C/c2ccc(CNS(=O)(=O)c3ccccc3)o2)sc2n1CCN=2`: the max response was -4.34%.

With `O=C(Nc1ccc(F)cc1)C(=O)c1cn(CC(=O)N2CCOCC2)c2ccccc12`, the max response is -0.871%.

Consider `Cc1ccc(NC(=O)COc2ccc(/C=N\NC(=O)c3cccnc3)cc2)cc1C`, for which the max response is 12.4%.

Turning to `CCNC(=S)NNC(=O)Cc1ccccc1`, the max response was -1.87%.

In the case of `COc1ccc(-c2nnc3ccc(SCc4ccccc4)nn23)cc1`, the max response is -1.33%.

On to `O=C(c1cc2ccccc2o1)N1CCN(c2cccc(C(F)(F)F)c2)CC1`, for which the max response was -3.72%.

Turning to `CCOc1cc(/C=C/c2nc3ccccc3c(=O)[nH]2)cc(Br)c1OC`, the max response was 2.32%.

On to `Cn1c(=O)[nH]c(=O)c2c1nc(CN1CCN(c3ccccc3F)CC1)n2CCc1ccccc1`, for which the max response is 2.36%.

Turning to `O=C(Nc1ccc(Br)cc1F)C1CC(=O)N(C2CCCCC2)C1` (stereo not given), the max response is -2.46%.

For the compound `Cc1ccc(N2C(=O)C3C4C=CC(CC4)C3C2=O)cc1Br` (stereo not given), the max response is 0.748%.

As to `CCNC(=S)N1CCN(C(=O)c2ccco2)CC1`, the max response was -0.408%.

For the compound `CCN1/C(=C\c2ccc3ccccc3[n+]2CC)Sc2cc(C)ccc21`, the max response is 1.19%.

With `Cc1nnc(N(Cc2ccco2)C(=O)c2ccno2)s1`, the max response is -2.88%.

Take `Cc1ccc(/C=C/C(=O)Nc2ccc([N+](=O)[O-])c(NC(=O)/C=C/c3ccc(C)o3)c2)o1`: the max response is -2.46%.

For the compound `CCCc1cc(=O)[nH]c(SCC(=O)N2C(C)CCCC2C)n1` (stereo not given), the max response is -2.36%.

With `CC(Sc1nnc(CNC(=O)c2ccccc2F)n1C)C(=O)Nc1nccs1` (stereo not given), the max response is -1.64%.

With `Cc1cc(C)nc(NS(=O)(=O)c2ccc(N3C(=O)C4CCCCC4C3=O)cc2)n1` (stereo not given), the max response was 1.2%.

Take `O=C(NCCCn1ccnc1)/C(=C\c1ccccc1F)NC(=O)c1ccccc1`: the max response was -1.78%.

Regarding `O=C(O)COc1ccc(-c2nccc(-c3cccs3)n2)cc1`, the max response was -3.38%.

Take `COc1cccc(NC(=O)N2CCC(NC(=O)C(Cc3cccc(C)c3)NC(C)=O)CC2)c1` (stereo not given): the max response was -0.694%.

`COc1cc(CO)c(C2(CO)CCCC2)cc1OC`: the max response was -4.97%.

Consider `C/C(=N/Nc1nc(-c2ccccc2)c(CC(=O)O)s1)c1ccccc1`, for which the max response is 35% (active).

Take `CCCN1C2CCCC1CC(NC(=O)c1cccc(OC)c1)C2` (stereo not given): the max response was 0.249%.

With `Cc1cc(OCC(=O)Nc2c(C)n(C)n(-c3ccccc3)c2=O)ccc1[N+](=O)[O-]`, the max response is 1.26%.

For the compound `O=C1CCN(Cc2ccccc2)CCN1[C@H](CSc1ccccc1)c1ccccc1`, the max response was -1.82%.

For `COc1ccc(C(=O)Cc2cnn(-c3ccccc3)c2)c(O)c1`, the max response is 39.4% (active).

`O=C1Nc2ccc([N+](=O)[O-])cc2C1=Nc1cccc(CO)c1`: the max response is -2.88%.

With `O=C(Nn1c(-c2ccccc2)nc2ccccc2c1=O)c1ccc([N+](=O)[O-])cc1`, the max response is 1.01%.

For the compound `CN(c1ccc(C(=O)N2CCc3ccccc3C2)cc1)S(C)(=O)=O`, the max response is 18.8%.

For `COC(=O)c1cc(S(=O)(=O)NCC2CCN(Cc3ccc(Cl)cc3)CC2)cn1C`, the max response was -2.79%.

`CC(C)(C)OC(=O)NCCCCCC(=O)N/N=C/c1coc2ccccc2c1=O`: the max response is 37.7% (active).

On to `c1csc(-c2nnc(COc3ncnc4sccc34)o2)c1`, for which the max response was -1.52%.

For `Cn1c(SCC(=O)N2CCCCC2)nc2c(c1=O)SCC2`, the max response was 9.54%.

On to `CCn1c(=O)c(=O)[nH]c2c(=O)oc3ccc(S(=O)(=O)Nc4ccc(OC)cc4)cc3c21`, for which the max response is -4.34%.

In the case of `O=C(Cn1c(COc2ccccc2)nc2ccccc21)Nc1cc(Cl)c(Cl)cc1Cl`, the max response was 6.88%.

Regarding `O=C(CCCO)N/N=C/c1cc(Br)ccc1O`, the max response is -2.8%.

Take `COc1ccc(C(=O)CSc2nnc(-c3ccco3)o2)cc1`: the max response is 11.4%.

With `Cc1nc2ccc(N3CCN(C)CC3)cc2nc1C`, the max response is 40.7% (active).

On to `COC(=O)c1ccc(Sc2ccc(F)cc2)c(N)c1`, for which the max response was 24.1% (active).

Take `O=C(c1cc(COc2ccc(F)cc2F)on1)N1CCOCC1`: the max response is 47% (active).

Turning to `Cc1ccc(OCC(=O)Nc2ccc(NC(=O)c3cccs3)cc2)c(C)c1`, the max response was -4.62%.

With `CC(C)N1C(=O)C2C(C(=O)NC3CCCCC3)C3C=CC2(O3)C1C(=O)NC1CCCC1` (stereo not given), the max response was -1.06%.

`O=C(OCC(=O)c1cccs1)c1ccc([N+](=O)[O-])o1`: the max response was 3%.

As to `COc1ccc(C(=O)Oc2cc(/C=N/NS(=O)(=O)c3ccc(C)cc3)ccc2OC)cc1`, the max response was 1.6%.

Turning to `Cc1cc(C(=O)NC2CCCc3c2cnn3-c2cccc(C)c2C)c(C)o1` (stereo not given), the max response was 0.915%.

On to `CC(Oc1ccc(-c2ccccc2)c(F)c1)c1ccn(S(=O)(=O)c2cccc3ccccc23)n1` (stereo not given), for which the max response is -1.64%.

On to `Cc1cc(C)cc(NC(=O)N(C)Cc2ccccc2)c1`, for which the max response is 4.9%.

Regarding `Cc1ccccc1N1CCN(CC(=O)NCc2ccc(Cl)cc2)CC1`, the max response was -1.19%.

`O=C(O)c1ccc2c(=O)n3c(nc2c1)/C(=C/c1ccc(Cl)c([N+](=O)[O-])c1)CC3`: the max response is -1.06%.

Regarding `Cc1nn(C(C)C(=O)N2CCOCC2)c(=O)c2nn(-c3ccccc3)c(C)c12` (stereo not given), the max response is -8.4%.

For the compound `COc1ccc(/C=N/NC(=O)c2ccccc2)cc1OS(=O)(=O)c1ccccc1`, the max response is 17.9% (active).

As to `COc1ccc(C2CC(c3ccccc3)=NN2C(=O)c2ccc(Cl)c([N+](=O)[O-])c2)cc1` (stereo not given), the max response is 12.9%.

As to `CC1CC(C)CN(CCCNC(=O)c2csc3c2CCCCC3)C1` (stereo not given), the max response is 13.5%.

Take `Cc1cc(O)ccc1-c1cnc2ccccc2n1`: the max response was 34.4% (active).

With `Cc1cc(/C=C2/SC(=O)N(CC(=O)N3CCCC3)C2=O)c(C)n1C`, the max response is -2.09%.

`O=C(Nc1ccc(F)cc1)c1cc2c(s1)CCCC2`: the max response is 34.8% (active).
